Hits are enriched below; roughly 6% of the tested compounds scored in any of these assays.
DRD3 agonist: D3 dopamine receptor (human) agonism. P35462. AID 652048. D3R DiscoveRx beta-arrestin cells, luminescence, 90 min. hit rate 0.58% among 410,000. max activation, %; in the data active = max activation above about 30%
Target sequence (P35462 whole entry, looked up): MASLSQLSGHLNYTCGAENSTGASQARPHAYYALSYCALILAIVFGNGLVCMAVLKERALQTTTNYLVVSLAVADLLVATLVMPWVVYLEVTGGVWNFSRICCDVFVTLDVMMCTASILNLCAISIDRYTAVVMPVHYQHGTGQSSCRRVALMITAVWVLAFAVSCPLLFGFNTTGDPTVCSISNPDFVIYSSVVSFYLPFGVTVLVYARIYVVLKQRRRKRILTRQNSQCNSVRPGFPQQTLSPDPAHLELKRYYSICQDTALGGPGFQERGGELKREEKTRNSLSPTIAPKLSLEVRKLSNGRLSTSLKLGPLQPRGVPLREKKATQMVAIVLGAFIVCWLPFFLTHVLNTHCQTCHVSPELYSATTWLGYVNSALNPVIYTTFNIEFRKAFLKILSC
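Cells at 1500/well, incubated overnight, then treated with pinned compounds (dopamine as control) for 90 min at 37 degrees C. DiscoveRx reagent added for 30 - 60 minutes at room temperature; luminescence read.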
DRD3 antagonist: antagonists of human D3 dopamine receptor; P35462; D3R cells, DiscoveRx beta-arrestin luminescence, antagonist mode; hits give low values; max response, negative = inhibition, %; hit rate 2.5% among 360,000; in the data active = max response below about -50%; inconclusive = no clear call, values can overlap the other calls
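Cells expressing the human receptor were seeded at 1500 cells/well, incubated overnight at 37 degrees C in 5% CO2, then exposed to library compounds with dopamine controls for 90 minutes at 37 degrees C before luminescent detection.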
D1 agonist: human D1 receptor agonism; HEK293 T-REx D1 cells, calcium flux, agonist mode; activation, % at 2 µM; P21728; hit rate 1% among 360,000; in the data active = activation above about 30%
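Agonism was scored from calcium flux recorded over 180 s (1 read/s) after pintool compound addition, following a 10-cycle baseline. Cells were inducible force-coupled HEK293 TREx D1, plated overnight at 30 C and loaded with no-wash calcium dye.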
D1 antag: antagonists of human D1 dopamine receptor; P21728; HEK293 TREx D1 cells, calcium flux, dopamine EC80; hits give low values; activity change, negative = inhibition, % at 10 µM; hit rate 3.2% among 360,000; AID 504652; in the data active = activity change below about -30%
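After overnight tetracycline induction at 30 C, force-coupled D1 HEK293 cells took up a no-wash calcium dye at room temperature. Compounds were added and monitored 180 s, and the response to EC80 dopamine was then recorded.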
D1 PAM: human D1 dopamine receptor positive modulation; P21728; HEK293 TREx D1 cells, calcium flux, dopamine EC20 potentiation; potentiation, % at 10 µM; hit rate 0.036% among 360,000; in the data active = potentiation above about 30%
Each line names hits and unclear results; the compound was inactive in the other large screens; ! = not confirmed by another sample.

CCOc1cc(C)c(C(C)C)cc1S(=O)(=O)N1CCN(C)CC1	none
CCc1nc2ccc(C(=O)NCCCN(C)C)cn2c1N(C)Cc1ccc(OC)cc1	none (no result: D1 agonist, D1 antag, D1 PAM)
COc1ccc(C(=O)C(=O)N2CCC(Cc3ccccc3)CC2)cc1OC	none (no result: D1 agonist, D1 antag, D1 PAM)
O=[N+]([O-])c1cn(-c2nc(-c3ccco3)cc(C(F)(F)F)n2)cn1	D1 agonist 62.3 (no result: D1 antag)
COc1ccc(C2NC(C(=O)O)Cc3c2[nH]c2ccccc32)cc1CN1CCN(c2ccc(F)cc2)CC1 (configuration not stated)	D1 antag -48.3
CC(C)(C)c1ccc(-c2nc(NC(=O)CSc3ncnc4sc5c(c34)CCCC5)ns2)cc1	none (no result: DRD3 antagonist)
COC(=O)c1c(NC(=O)/C=C/c2ccco2)sc2c1CCC2	none
c1ccc2[nH]c(-c3ccncc3)nc2c1	none
CC(C(=O)NCC1CCCO1)n1cccc1C(=O)c1ccccc1 (configuration not stated)	D1 antag -31
COc1ccc(CCNC(=O)Cc2c(Cl)cccc2Cl)cc1	D1 antag -36
Oc1ccc2ccccc2c1/C=C/c1ccc2c(Br)cc(Br)c(O)c2n1	DRD3 antagonist -104 (no result: D1 agonist, D1 antag, D1 PAM)
Cc1ccc(NS(=O)(=O)c2ccc(C(=O)NCC(c3ccco3)N3CCCCC3)cc2)cc1 (configuration not stated)	D1 agonist 38.6
O=C(C1=C[C@H](c2coc3ccccc3c2=O)C[C@H](OCc2ccc(CO)cc2)O1)N1CCN(Cc2ccc3c(c2)OCO3)CC1	DRD3 antagonist -50.0
Cc1cccc2c1N(CCCOc1ccccc1)C(=O)C2=O	DRD3 antagonist -50
Cc1ccc2oc(C(=O)NCc3ncc(C)[nH]3)c(C)c2c1	none
Cn1ncc2c(N3CCN(c4ccccc4F)CC3)ncnc21	DRD3 agonist 30.3!
Clc1cnc2nc(SC/C=C/c3ccccc3)[nH]c2c1	none
Cc1nc2c(c(C)c1CCC(=O)Nc1cccc(C(F)(F)F)c1)c(=O)n(C)c(=O)n2C	none (no result: DRD3 antagonist)
C[C@@H]1CN([C@@H](C)CO)S(=O)(=O)c2ccc(Br)cc2O[C@H]1CN(C)C(=O)c1ccccc1	none (no result: D1 agonist, D1 antag, D1 PAM)
COc1ccc(-c2cc3cccc(OC)c3oc2=O)cc1	none
COc1ccc2[nH]c(=O)c(CN(C(=O)c3cccnc3)c3ccccc3)cc2c1	D1 PAM 36.1
Cc1cccc(C(O)c2ncc(-c3cccc(C(F)(F)F)c3)[nH]2)c1C (configuration not stated)	none (no result: D1 agonist, D1 antag, D1 PAM)
Cc1ccc(N(CC(=O)NC2CCCC2)C(=O)CCC(=O)Nc2ccccn2)cc1C	none
Oc1ccccc1Nc1nc2ccccc2n2nnnc12	D1 agonist 41.6 (no result: DRD3 antagonist)
Clc1ccccc1OCc1nc(-c2ccc(Br)o2)no1	D1 antag -41 (no result: D1 PAM)
CCn1ccc2cc(S(=O)(=O)N3CCC(C(=O)NCCc4ccccc4Cl)CC3)ccc21	D1 antag -40 (no result: DRD3 antagonist)
COc1ccc(NC(=O)/C(Cl)=C(/Cl)S(=O)Cc2ccccc2Cl)cn1 (configuration not stated)	DRD3 antagonist -96
CC(=O)N1CCc2cc(S(=O)(=O)NC(CC(C)C)C(=O)NCCc3cccc(C)c3)ccc21 (configuration not stated)	none (no result: DRD3 antagonist)
COc1cc2[nH]c(Cl)c([N+](=O)[O-])c2cc1OC	D1 antag -31
O=C(CCCc1nc(-c2ccc(Cl)cc2)no1)N1CCOCC1	D1 antag -41
Cc1cc(C)n(-c2ccc(C(=O)Nc3cccc([N+](=O)[O-])c3)cc2)n1	D1 antag -36
CCc1c(C)sc(NC(=O)c2cc(C(C)C)on2)c1C#N	D1 antag -32
CCOc1cc(C(=O)NCc2ccc3c(c2)CCN3C(=O)c2ccc(F)cc2)cc(OCC)c1OCC	none (no result: DRD3 antagonist)
Cc1ccccc1/C=C/C12NC(=O)CN1c1ccccc1C2(C)C (configuration not stated)	DRD3 agonist 30.8
Cc1cccc(C(=O)CC(=O)c2cc(Cl)ccc2O)c1	DRD3 antagonist -78.6
CCOC(=O)c1sc(=S)n(C)c1N	D1 antag -33
CC(=O)c1ccc(NC(=O)Nc2ccncc2)cc1	none (no result: D1 antag)
Cc1ccccc1NC(=O)c1ccc(Nc2c([N+](=O)[O-])cc([N+](=O)[O-])c3ccccc23)cc1	DRD3 antagonist -71
Cc1ccc(COc2ccc(Br)cc2/C=N/O)cc1	DRD3 antagonist -94.2
CCc1cc(C(=O)Nc2sc(C)c(CC)c2C#N)no1	none (no result: DRD3 antagonist)
COc1ccc2c(c1)CCC1C2=NN(/C(C)=C/C(C)=O)C1c1cccc(F)c1 (configuration not stated)	DRD3 antagonist -58
CCN(C(=O)c1sc2nc3n(c(=O)c2c1C)CCCC3)c1ccccc1F	D1 agonist 35.3, D1 antag -36.8 (no result: DRD3 antagonist)
C=CCOc1ccccc1CNCCc1ccc(S(N)(=O)=O)cc1	none
CCOC(=O)N1CCN(S(=O)(=O)c2ccc(C(=O)Nc3nnc(CSC)o3)cc2)CC1	none
O=C(CCN1CCN(Cc2ccccc2)CC1)NNC(=O)Nc1cccc(Cl)c1	DRD3 antagonist inconclusive
O=C(Nc1ccc(N2CCN(CCOc3ccc(Cl)cc3)CC2)c(C(=O)O)c1)c1ccc(F)cc1	none (no result: DRD3 antagonist)
CCN(CC)C(=O)Cn1cc(S(=O)(=O)CC(=O)Nc2cc(C)on2)c2ccccc21	DRD3 antagonist -51 (no result: D1 agonist, D1 antag, D1 PAM)
CC1(C)CC(=O)C(C=Nc2ccccc2Sc2ccccc2)=C(O)C1	DRD3 antagonist -54
CCNc1c(NC(=O)c2ccccc2OCC)c(=O)oc2ccccc12	none (no result: DRD3 antagonist)
CN(Cc1ccccc1F)C(=O)CN1CCN(S(=O)(=O)c2ccc3c(c2)OCCCO3)CC1	D1 antag -30.9
N#CC(c1ccccc1)c1ccc2c(C(F)(F)F)cc(C(F)(F)F)nc2n1 (configuration not stated)	DRD3 antagonist -80.2
O=[N+]([O-])c1ccccc1S(=O)(=O)N1CCN(S(=O)(=O)c2ccc3c(c2)OCCO3)CC1	D1 antag -30.6 (no result: DRD3 agonist, DRD3 antagonist)
CCOc1ccc(NC(=O)CC2C(=O)N(c3ccccc3)C(=O)N2Cc2ccco2)cc1 (configuration not stated)	D1 antag -42.4
CN(C)CCc1c[nH]c2ccc(CS(=O)(=O)N3CCCC3)cc12	none (no result: DRD3 antagonist, D1 agonist, D1 antag, D1 PAM)
CCOc1ccc(N(C)S(=O)(=O)c2ccc3c(c2)CCCN3C(C)=O)cc1	none (no result: DRD3 antagonist)
CSc1ccc(C2NC(=O)CCC2[N+](=O)[O-])cc1 (configuration not stated)	D1 antag -33
CN(c1ccccc1)c1ncnc2c1cnn2C	none (no result: DRD3 antagonist)
COc1ccc(C(=O)/C=C/c2ccc(O)cc2)c(O)c1CC=C(C)C	DRD3 antagonist -67
